Laboratory results: PubChem BioAssay AID1851 (National Center for Advancing Translational Sciences (NCATS), 2009)
“And” between values parts separate entries of the source, which are not always exact repeats. Equal entries are not always repeated. About 5,700 (36%) of roughly 16,000 compounds were called active. Inconclusive results (about 24%) are left out. The list shows a part of the results. Unmarked numbers belong to inactive results. Calls come from the whole dose curve; as a rule, active = well fitted curve in the direction sought with a large enough effect; inconclusive = small, poorly fitted or top-dose-only effect, or effect the other way; inactive = no such curve, though single readings can be large or run the other way.

These compounds were tested against Cytochrome P450 1A2 (Homo sapiens) (UniProt P05177) (assay: Cytochrome panel assay with activity outcomes). Settings: recombinant CYP, pro-luciferin dealkylation, luminescence, p450-cyp1a2; series mostly up to 57.1 µM; activity, negative = inhibition: at the top concentration.
Cytochrome P450 1A2 (Homo sapiens), sequence (P05177 whole entry, looked up): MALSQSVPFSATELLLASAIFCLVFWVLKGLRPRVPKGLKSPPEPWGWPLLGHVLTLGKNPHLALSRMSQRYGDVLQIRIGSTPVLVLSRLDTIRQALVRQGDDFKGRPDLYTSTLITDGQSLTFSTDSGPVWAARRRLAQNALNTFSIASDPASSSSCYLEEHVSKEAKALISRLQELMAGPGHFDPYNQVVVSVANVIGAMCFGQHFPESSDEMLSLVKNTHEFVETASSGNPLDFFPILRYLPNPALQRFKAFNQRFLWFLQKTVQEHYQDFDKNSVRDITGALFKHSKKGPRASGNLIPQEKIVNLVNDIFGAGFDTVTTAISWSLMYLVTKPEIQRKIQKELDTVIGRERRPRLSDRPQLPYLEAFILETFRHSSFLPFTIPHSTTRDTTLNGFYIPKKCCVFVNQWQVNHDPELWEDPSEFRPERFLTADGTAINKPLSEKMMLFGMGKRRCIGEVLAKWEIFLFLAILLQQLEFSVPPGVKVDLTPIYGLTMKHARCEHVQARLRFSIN
% is set by controls: 0 for no effect and ±100 for the full control effect.

With `CCCN(CCC)C1Cc2cc(OC)c(OC)cc2C1` as the compound, how does the “activity, negative = inhibition” value read?
Its value is -8.24%.

How did the “activity, negative = inhibition” value turn out when `CCCC(CCC)C(=O)O` was run?
Its value is -4.79%.

`CCc1ccccc1NC(=O)NC1CC2CCC(C1)N2Cc1cccs1` (stereo not drawn) was tested. Which “activity, negative = inhibition” value did it give?
Its value is -17.5%.

How did the “activity, negative = inhibition” value turn out when `CN1CCC2(CC1)CCN(C(=O)Oc1ccccc1)CC2` was run?
The value was 0.724%.

With `C[C@H](N)Cc1c[nH]c2ccc(OCc3cccs3)cc12` as the compound, how does the AC50 read?
Its AC50 is 1.58 µM (active) and 126 nM (active).

How did the AC50 turn out when `CC(C)N[C@@H](C)Cc1ccc(I)cc1` was run?
Its AC50 is 10 µM (active).

With `CN(C)C(=O)Oc1cccc([N+](C)(C)C)c1` as the compound, how does the “activity, negative = inhibition” value read?
The value was -8.66%.

How did the AC50 turn out when `CCCCn1c(O)c(C(CC)=NCc2ccc(F)cc2)c(=O)[nH]c1=O` was run?
Its AC50 is 8.91 µM (active).

Which “activity, negative = inhibition” value does the source give for `O=C(O)[C@@H]1[C@H](C(=O)O)[C@]2(Cl)C(Cl)=C(Cl)[C@@]1(Cl)C2(Cl)Cl` here?
The value was -14.5% [at 11.4 µM].

For `O=C(O)CSCC(=O)O`, which “activity, negative = inhibition” value is on record?
The value was -2.34% [at 11.4 µM].

With `CCCCN1C(=O)C(C2c3ccccc3C(=O)N2Cc2ccccc2)C(=O)NC1=S` (stereo not drawn) as the compound, how does the AC50 read?
The AC50 was 12.6 µM (active).

With `COC1(CS(=O)c2ccccc2)CCN(CCc2c[nH]c3ccc(F)cc23)CC1` (stereo not drawn) as the compound, how does the “activity, negative = inhibition” value read?
Its value is -12.4%.

For `O=C(O)c1ccccc1-c1c2cc(Br)c(=O)cc-2oc2[c]([Hg])c(O)c(Br)cc12`, which AC50 is on record?
The AC50 was 15.8 µM (active).

For `CC(C)CCn1c(N)c(C(=O)NCc2cccs2)c2nc3ccccc3nc21`, which AC50 is on record?
The AC50 was 2.24 µM (active).

For `C[C@@H]1O[C@H](C[N+](C)(C)C)CS1`, which “activity, negative = inhibition” value is on record?
Its value is 0.254%.

For `O=[N+]([O-])c1ccc2nc(N3CCNCC3)ccc2c1`, which AC50 is on record?
Its AC50 is 2 µM (active).

With `Cc1cc(NC(=O)CCC(=O)N2CCC3(CC2)OCCO3)no1` as the compound, how does the “activity, negative = inhibition” value read?
The value was -14.7%.

How did the “activity, negative = inhibition” value turn out when `NN=C(N)N` was run?
The value was -5.67%.

With `CC(C)Oc1cccnc1N(C)C1CCN(Cc2ccccc2)CC1` as the compound, how does the “activity, negative = inhibition” value read?
Its value is 9.93%.

How did the activity, negative = inhibition turn out when `C[C@H]1CC[C@@]2(NC1)O[C@@H]1C[C@H]3[C@@H]4CC[C@@H]5C[C@@H](O)CC[C@@]5(C)[C@@H]4CC[C@]3(C)[C@@H]1[C@@H]2C` was run?
The activity, negative = inhibition was -3.92% [at 25.6 µM].

`Cn1c(O)c(C(c2ccccn2)c2c(O)n(C)c(=S)n(C)c2=O)c(=O)n(C)c1=S` was tested. Which “activity, negative = inhibition” value did it give?
The value was 3.65%.

With `O=[N+]([O-])c1cc([As](=O)(O)O)ccc1O` as the compound, how does the activity, negative = inhibition read?
The activity, negative = inhibition was -2.41% [at 25.6 µM].

With `CC(C)COC(=O)OCN1C(=O)CN(CCN2CC(=O)N(COC(=O)OCC(C)C)C(=O)C2)CC1=O` as the compound, how does the “activity, negative = inhibition” value read?
Its value is -4.86%.

With `CCCCCC[C@H]1C(=O)O[C@H](C)[C@H](NC(=O)c2cccc(NC=O)c2O)C(=O)O[C@@H](C)[C@H]1OC(=O)CC(C)C` as the compound, how does the “activity, negative = inhibition” value read?
The value was -17.2% [at 25.6 µM].

`O=C(Oc1ccccc1)N1CCC2(CCCN(Cc3ccccc3)C2)CC1` was tested. Which “activity, negative = inhibition” value did it give?
Its value is -22.8%.

With `Oc1cccc2cccnc12` as the compound, how does the activity, negative = inhibition read?
The activity, negative = inhibition was -20% [at 11.4 µM].

For `CNCCCc1ccccc1`, which “activity, negative = inhibition” value is on record?
The value was -2.27%.

`O=C(Nc1cccc(F)c1)N1CCC2(CC1)CCN(C(=O)Oc1ccccc1)CC2` was tested. Which “activity, negative = inhibition” value did it give?
Its value is -13.8%.

How did the “activity, negative = inhibition” value turn out when `O=C(O)CS(=O)(=O)C(c1ccccc1)c1ccccc1` was run?
The value was -15.7% [at 2.29 µM].

`COc1ccc(NC(=O)NC2CC3CCCC(C2)N3Cc2ccccc2)cc1` (stereo not drawn) was tested. Which “activity, negative = inhibition” value did it give?
Its value is 1.27%.

`O=C(c1ccccc1F)c1cn(CC(=O)N2CCOCC2)c2ccccc12` was tested. Which “activity, negative = inhibition” value did it give?
Its value is 0.466%.

With `N[C@@H](Cc1ccccc1)P(=O)(O)O` as the compound, how does the “activity, negative = inhibition” value read?
Its value is -13.6% [at 11.4 µM].

How did the “activity, negative = inhibition” value turn out when `O=c1[nH]cnc2[nH]cc(CN3CCCCC3)c12` was run?
Its value is -11.6% [at 11.4 µM].

With `Oc1ccc2c3c1O[C@H]1c4oc5ccccc5c4C[C@]4(O)[C@H](C2)N(CC2CC2)CC[C@@]314` as the compound, how does the “activity, negative = inhibition” value read?
Its value is -3.2%.

`N[C@@H](Cn1ccc(=O)n(Cc2ccc(C(=O)O)cc2)c1=O)C(=O)O` was tested. Which “activity, negative = inhibition” value did it give?
Its value is -15.7%.

For `CC[C@@H](CO)NC(=O)[C@H]1C=C2c3cccc4c3c(cn4C)C[C@H]2N(C)C1`, which AC50 is on record?
Its AC50 is 15.8 µM (active).

`Clc1cccc(N2CCNCC2)c1` was tested. Which AC50 did it give?
The AC50 was 15.8 µM (active).

For `CC(=O)NBr`, which “activity, negative = inhibition” value is on record?
The value was -8.01%.

Which AC50 does the source give for `Cc1cc2c(C(F)(F)F)cc(=O)oc2c2c1NCCC2` here?
Its AC50 is 0.1 µM (active).

Which “activity, negative = inhibition” value does the source give for `CCCN1CCC[C@H](c2cccc(C#N)c2)C1` here?
The value was -12.2%.

With `Nc1ccc(S(=O)(=O)c2ccc(NCN3C(=O)NC(=O)C(=O)C3=O)cc2)cc1` as the compound, how does the activity, negative = inhibition read?
The activity, negative = inhibition was -12.8% [at 11.4 µM].

`N#C/C(=C\c1ccc(O)c(O)c1)C(N)=S` was tested. Which AC50 did it give?
Its AC50 is 12.6 µM (active) and 6.31 µM (active).

For `c1ccc2c([C@@H]3CCN(CCN4CCOCC4)C3)c[nH]c2c1`, which activity, negative = inhibition is on record?
Its activity, negative = inhibition is -9.42% [at 11.4 µM].

For `C[C@H]1CC[C@]2(OC1)O[C@@H]1C[C@@H]3[C@@H]4CC[C@H]5C[C@@H](O)CC[C@]5(C)[C@@H]4CC(=O)[C@@]3(C)[C@H]1[C@@H]2C`, which “activity, negative = inhibition” value is on record?
The value was -5.06% [at 25.6 µM].

Which activity, negative = inhibition does the source give for `CC(C)c1c(CN(C)[C@@H](C)Cc2ccccc2)n(C)n(-c2ccccc2)c1=O` here?
The activity, negative = inhibition was -19.1% [at 25.6 µM].

Which activity, negative = inhibition does the source give for `NS(=O)(=O)c1ccc(-c2ccc([As](=O)(O)O)cc2)cc1` here?
Its activity, negative = inhibition is -0.225% [at 11.4 µM].

For `O=C(O)CC[N+](=O)[O-]`, which “activity, negative = inhibition” value is on record?
The value was -2.88%.

For `O=S(=O)(c1ccccc1)N1CCCCC1c1cccnc1` (stereo not drawn), which “activity, negative = inhibition” value is on record?
The value was -6.92%.

With `CN1[C@@H]2CC[C@H]1CC(O[C@@H](c1ccccc1)c1ccc(Cl)cc1)C2` (stereo partly drawn) as the compound, how does the AC50 read?
The AC50 was “inactive”.

`O=[N+]([O-])c1ccc(N2CCNCC2)cc1NC1CC1` was tested. Which AC50 did it give?
The AC50 was 0.708 µM (active).

Which “activity, negative = inhibition” value does the source give for `CNC(=O)OCC[N+](C)(C)C` here?
Its value is 10.7%.

`CN1CC[C@@]2(CCCN(C(=O)c3ccco3)C2)C1` was tested. Which “activity, negative = inhibition” value did it give?
The value was 7.97%.

For `O=C(O)Cc1cnc[nH]1`, which “activity, negative = inhibition” value is on record?
Its value is 5.78%.
